Drawing on PubChem BioAssay (EPA / NIEHS), this text covers outcome and AC50 for 20 molecules.

Each structure is given as a SMILES string. Records with an inconclusive call do not appear. The source made the active and inactive calls. The calls were made as follows: active = hit-call score of the fitted dose curve at least 0.9, where 1 is the maximum; inconclusive = response in the unintended direction; inactive = score below 0.9.

Sequence of chimpanzee Androgen Receptor (AR), AR (gene 747460) (O97775 whole entry, looked up): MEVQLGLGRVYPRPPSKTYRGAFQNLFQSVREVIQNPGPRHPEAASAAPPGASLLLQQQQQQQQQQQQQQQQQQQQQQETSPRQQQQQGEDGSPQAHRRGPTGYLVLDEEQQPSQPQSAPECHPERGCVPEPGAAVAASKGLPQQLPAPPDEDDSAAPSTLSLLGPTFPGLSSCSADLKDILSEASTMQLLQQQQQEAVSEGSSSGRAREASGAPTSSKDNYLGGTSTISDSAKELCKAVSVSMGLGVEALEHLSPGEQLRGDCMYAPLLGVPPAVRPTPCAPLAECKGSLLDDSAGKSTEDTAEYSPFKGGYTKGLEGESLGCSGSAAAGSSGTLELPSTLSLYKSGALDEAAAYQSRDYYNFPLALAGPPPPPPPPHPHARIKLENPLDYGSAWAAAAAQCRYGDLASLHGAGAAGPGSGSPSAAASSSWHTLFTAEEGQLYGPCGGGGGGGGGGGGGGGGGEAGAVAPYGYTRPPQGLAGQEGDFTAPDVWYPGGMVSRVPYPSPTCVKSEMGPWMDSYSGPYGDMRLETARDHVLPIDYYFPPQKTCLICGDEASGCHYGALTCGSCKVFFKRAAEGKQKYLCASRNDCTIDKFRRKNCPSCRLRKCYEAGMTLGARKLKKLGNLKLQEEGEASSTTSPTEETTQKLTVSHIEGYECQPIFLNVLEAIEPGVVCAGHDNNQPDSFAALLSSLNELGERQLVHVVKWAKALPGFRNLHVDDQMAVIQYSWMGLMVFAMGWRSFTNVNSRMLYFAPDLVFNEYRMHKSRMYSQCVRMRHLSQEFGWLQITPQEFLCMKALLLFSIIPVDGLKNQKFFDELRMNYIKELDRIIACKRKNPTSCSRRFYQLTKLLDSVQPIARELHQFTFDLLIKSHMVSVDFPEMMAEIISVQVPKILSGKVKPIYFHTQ

The target of one assay is chimpanzee Androgen Receptor (AR), AR (gene 747460) (UniProt O97775). Kind of assay: NVS_NR_cAR: NovaScreen (NVS) Nuclear Receptor Binding Assay for chimpanzee Androgen Receptor (AR) (AID 2283346).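 Also: radioligand displacement from AR measured by scintillation counting in a cell-free assay.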 In outline:
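Cell-free radioligand displacement using receptor protein extracted from Sf9/Sf21 cells; bound radioligand measured by scintillation counting 72 hours after chemical dosing. Loss of signal versus DMSO baseline indicates binding; primary screen single-concentration in duplicate at 25 uM, actives followed in concentration series.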
As for `C#CCOC(=O)/C=C(C)/C=C/CC(C)CCCC(C)C` (stereo unspecified), the outcome was inactive.

Turning to `OC(Cc1ccccc1Cl)(Cn1cncn1)C1(Cl)CC1` (stereo unspecified), the outcome was inactive. Usually AC50 stands for the concentration at which the activity in the assay is half-maximal. As to `O=[N+]([O-])c1ccc(Cl)c([N+](=O)[O-])c1`, the AC50 was 11.9 µM (active). Take `N#CS`: the call was inactive. `O=C(CCl)Nc1ccccc1`: the molecule was classed as inactive. Regarding `CC(C)=CC1C(C(=O)OCc2cccc(Oc3ccccc3)c2)C1(C)C` (stereo unspecified), the outcome was inactive. For the molecule `Oc1cc(Cl)c(Cl)cc1Cl`, the outcome was inactive. With `Cc1ccc2nc3sc(=O)sc3nc2c1`, the AC50 was 0.363 µM (active). On to `Nc1ccc(N)cc1`, for which the AC50 is 25 µM (active). In the case of `O=c1oc2ccccc2c(O)c1C(CC(O)c1ccc(-c2ccc(Br)cc2)cc1)c1ccccc1` (stereo unspecified), the outcome was inactive.

For the molecule `CCC[CH2][Sn]([Cl])([Cl])[CH2]CCC`, the AC50 was 19.6 µM (active).

The target of the next assay is Estrogen receptor (Homo sapiens) (UniProt P03372). Kind of assay: NVS_NR_hER: NovaScreen (NVS) Nuclear Receptor Binding Assay for human Estrogen Receptor (ER) (AID 2283348). A digest of the protocol: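 Cell-free radioligand binding with protein extracted from MCF7 cells; scintillation counting 18 hours after dosing. Loss of signal versus DMSO baseline read as displacement; primary single-concentration screen at 25 uM in duplicate, actives retested in concentration series.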
Sequence of Estrogen receptor (Homo sapiens) (P03372 whole entry, looked up): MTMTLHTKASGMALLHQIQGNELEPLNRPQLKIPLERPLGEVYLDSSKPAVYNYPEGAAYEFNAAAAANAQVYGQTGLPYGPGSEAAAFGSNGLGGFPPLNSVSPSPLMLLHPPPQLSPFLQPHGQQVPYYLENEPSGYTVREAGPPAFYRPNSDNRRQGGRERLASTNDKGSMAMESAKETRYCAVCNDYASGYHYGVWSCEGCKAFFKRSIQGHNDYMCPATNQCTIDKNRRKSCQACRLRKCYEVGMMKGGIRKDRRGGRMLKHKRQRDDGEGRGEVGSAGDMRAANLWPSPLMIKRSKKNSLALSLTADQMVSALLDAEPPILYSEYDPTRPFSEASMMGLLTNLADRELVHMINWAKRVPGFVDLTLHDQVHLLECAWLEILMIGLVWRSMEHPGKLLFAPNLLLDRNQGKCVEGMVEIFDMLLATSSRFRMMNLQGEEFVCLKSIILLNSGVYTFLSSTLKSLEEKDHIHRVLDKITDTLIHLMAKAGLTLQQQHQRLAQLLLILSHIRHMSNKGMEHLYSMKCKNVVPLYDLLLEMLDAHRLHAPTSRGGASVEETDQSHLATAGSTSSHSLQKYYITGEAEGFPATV
For `O=[N+]([O-])c1ccc(Cl)c([N+](=O)[O-])c1`, the call was inactive. Regarding `O=S1OC[C@@H]2[C@H](CO1)[C@]1(Cl)C(Cl)=C(Cl)[C@@]2(Cl)C1(Cl)Cl` (stereo partly specified), the molecule was classed as inactive. Take `CC(C)[C@@H](Nc1ccc(C(F)(F)F)cc1Cl)C(=O)OC(C#N)c1cccc(Oc2ccccc2)c1` (stereo partly specified): the outcome was inactive. Consider `O=c1[nH]c2ccccc2n1C1CCN(CCCC(c2ccc(F)cc2)c2ccc(F)cc2)CC1`, for which the molecule was called inactive.

As to `O=C(Nc1ccc(Br)cc1)c1cc(Br)cc(Br)c1O`, the molecule was called inactive. For the molecule `CCCCCCCCCCCCCCC(Br)C(=O)O` (stereo unspecified), the molecule was called inactive. With `Nc1ccc(Br)cc1`, the call was inactive. On to `C=CC(=O)OCC(COC(=O)C=C)(COC(=O)C=C)COC(=O)C=C`, for which the call was inactive. Same read-out and setting: the same measure for `OC(c1ccc(Cl)cc1)(c1ccc(Cl)cc1)c1cccnc1`: “inactive”.

For the molecule `CC(=Cc1ccccc1)[N+](=O)[O-]`, the call was inactive.
